# In the supplement of paper PMC4466140:
# Experiments:
# Experiment in all cases: SPOT peptide array binding signal intensity (averaged, normalized) (arbitrary units (background-subtracted, floor 0; scale differs between SH3 domains)); higher = stronger binding of the SH3 domain to the peptide
# [1] = biological target: AgAbp1
# Summary of the method: (§1)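 Binding signal refers to normalized, background-subtracted spot intensity averaged over replicates, expressed in arbitrary units that differ between domains. GST-fused SH3 domains from four yeast species were incubated at 10 μg/ml overnight at 4°C on cellulose membranes of synthetic 15-mer peptides with cysteines replaced by serines. Bound protein was detected with anti-GST antibody, an HRP anti-mouse secondary and luminol, and quantified with Genespotter.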
# [2] = biological target: AgBbc1
# Summary of the method: as §1
# [3] = biological target: AgBem1-D1
# Summary of the method: as §1
# [4] = biological target: AgBzz1-D1
# Summary of the method: as §1
# [5] = biological target: AgBzz1-D2
# Summary of the method: as §1
# [6] = biological target: AgCyk3
# Summary of the method: as §1
# [7] = biological target: AgFus1
# Summary of the method: as §1
# [8] = biological target: AgHof1
# Summary of the method: as §1
# [9] = biological target: AgHse1
# Summary of the method: as §1
# [10] = biological target: AgLsb1
# Summary of the method: as §1
# [11] = biological target: AgLsb4
# Summary of the method: as §1
# [12] = biological target: AgMyo5
# Summary of the method: as §1
# [13] = biological target: AgNbp2
# Summary of the method: as §1
# [14] = biological target: AgRvs167
# Summary of the method: as §1
# [15] = biological target: AgSho1
# Summary of the method: as §1
# [16] = biological target: AgSla1-D1-D2
# Summary of the method: as §1
# [17] = biological target: AgSla1-D3
# Summary of the method: as §1
# [18] = biological target: CaAbp1-D1
# Summary of the method: as §1
# [19] = biological target: CaAbp1-D2
# Summary of the method: as §1
# [20] = biological target: CaBbc1
# Summary of the method: as §1
# [21] = biological target: CaBem1-D1
# Summary of the method: as §1
# [22] = biological target: CaBzz1-D1
# Summary of the method: as §1
# [23] = biological target: CaBzz1-D2
# Summary of the method: as §1
# [24] = biological target: CaCyk3
# Summary of the method: as §1
# [25] = biological target: CaFus1
# Summary of the method: as §1
# [26] = biological target: CaHof1
# Summary of the method: as §1
# [27] = biological target: CaHse1
# Summary of the method: as §1
# [28] = biological target: CaLsb1
# Summary of the method: as §1
# [29] = biological target: CaLsb4
# Summary of the method: as §1
# [30] = biological target: CaMyo5
# Summary of the method: as §1
# [31] = biological target: CaNbp2
# Summary of the method: as §1
# [32] = biological target: CaRvs167
# Summary of the method: as §1
# [33] = biological target: CaRvs167-3
# Summary of the method: as §1
# [34] = biological target: CaSho1
# Summary of the method: as §1
# [35] = biological target: CaSla1-D1-D2
# Summary of the method: as §1
# [36] = biological target: CaSla1-D3
# Summary of the method: as §1
# [37] = biological target: ScAbp1
# Summary of the method: as §1
binder,measurement,setting,value
SSSSTPPTLPPRRIE,SPOT peptide array binding signal intensity,[1],7.5
same,SPOT peptide array binding signal intensity,[2],673
same,SPOT peptide array binding signal intensity,[3],42
same,SPOT peptide array binding signal intensity,[4],49
same,SPOT peptide array binding signal intensity,[5],≤ 0
same,SPOT peptide array binding signal intensity,[6],2
same,SPOT peptide array binding signal intensity,[7],≤ 0
same,SPOT peptide array binding signal intensity,[8],55
same,SPOT peptide array binding signal intensity,[9],42.5
same,SPOT peptide array binding signal intensity,[10],1840
same,SPOT peptide array binding signal intensity,[11],9180
same,SPOT peptide array binding signal intensity,[12],93.5
same,SPOT peptide array binding signal intensity,[13],10
same,SPOT peptide array binding signal intensity,[14],2660
same,SPOT peptide array binding signal intensity,[15],1
same,SPOT peptide array binding signal intensity,[16],≤ 0
same,SPOT peptide array binding signal intensity,[17],≤ 0
same,SPOT peptide array binding signal intensity,[18],24
same,SPOT peptide array binding signal intensity,[19],34.5
same,SPOT peptide array binding signal intensity,[20],1390
same,SPOT peptide array binding signal intensity,[21],4
same,SPOT peptide array binding signal intensity,[22],16
same,SPOT peptide array binding signal intensity,[23],≤ 0
same,SPOT peptide array binding signal intensity,[24],2
same,SPOT peptide array binding signal intensity,[25],77
same,SPOT peptide array binding signal intensity,[26],8.75
same,SPOT peptide array binding signal intensity,[27],731
same,SPOT peptide array binding signal intensity,[28],57.5
same,SPOT peptide array binding signal intensity,[29],7260
same,SPOT peptide array binding signal intensity,[30],≤ 0
same,SPOT peptide array binding signal intensity,[31],76.5
same,SPOT peptide array binding signal intensity,[32],2810
same,SPOT peptide array binding signal intensity,[33],0.25
same,SPOT peptide array binding signal intensity,[34],≤ 0
same,SPOT peptide array binding signal intensity,[35],138
same,SPOT peptide array binding signal intensity,[36],≤ 0
same,SPOT peptide array binding signal intensity,[37],≤ 0
